# Laboratory results as given in PMC7862700, “An all-to-all approach to the identification of sequence-specific readers for epigenetic DNA modifications on cytosine”.
# Legend:
# Experiment in all cases: DAPPL (digital affinity profiling via proximity ligation, sequencing); 10 mM Tris-HCl pH 7.5, 50 mM NaCl, 1 mM DTT, 4% glycerol, room temperature, 30 min; GST-TFs on glutathione beads, 16-mer random dsDNA library, 0.1% formaldehyde crosslink after washing; high values mean tight binding
# Details in all cases: protein: recombinant; tags: N-terminal GST; dsDNA, one strand shown
# FLI1 = target: T1, FLI1 (Homo sapiens, UniProt Q01543 1-452)
# T1 sequence: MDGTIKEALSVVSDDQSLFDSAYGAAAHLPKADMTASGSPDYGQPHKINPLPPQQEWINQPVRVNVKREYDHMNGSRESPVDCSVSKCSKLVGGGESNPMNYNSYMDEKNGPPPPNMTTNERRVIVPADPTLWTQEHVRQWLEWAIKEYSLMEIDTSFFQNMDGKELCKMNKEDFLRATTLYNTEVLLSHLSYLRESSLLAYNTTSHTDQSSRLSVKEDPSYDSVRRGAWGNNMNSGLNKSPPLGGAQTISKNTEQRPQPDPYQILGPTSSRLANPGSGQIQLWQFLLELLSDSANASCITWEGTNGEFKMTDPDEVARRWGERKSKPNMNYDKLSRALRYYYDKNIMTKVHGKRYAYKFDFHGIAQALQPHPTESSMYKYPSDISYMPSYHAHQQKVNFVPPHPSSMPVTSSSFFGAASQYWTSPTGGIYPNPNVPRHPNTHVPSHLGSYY
# Summary of the method: (§1)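 Pools were built from human transcription factors expressed in yeast as GST fusions, captured on glutathione beads and DNA-barcoded, along with a tag-only sample. Incubation with 200 nmole of a 16-mer random double-stranded DNA library lasted 30 min at room temperature in Tris/NaCl/DTT/glycerol buffer, and was followed by washing, 0.1% formaldehyde crosslinking, proximity ligation, PCR amplification and Illumina NextSeq500 sequencing. Binding signal is the quotient of each hexamer's read frequency for a factor and its frequency for the tag-only sample.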
# ELK1 = target: T2, ELK1 (Homo sapiens, UniProt P19419 1-428)
# T2 sequence: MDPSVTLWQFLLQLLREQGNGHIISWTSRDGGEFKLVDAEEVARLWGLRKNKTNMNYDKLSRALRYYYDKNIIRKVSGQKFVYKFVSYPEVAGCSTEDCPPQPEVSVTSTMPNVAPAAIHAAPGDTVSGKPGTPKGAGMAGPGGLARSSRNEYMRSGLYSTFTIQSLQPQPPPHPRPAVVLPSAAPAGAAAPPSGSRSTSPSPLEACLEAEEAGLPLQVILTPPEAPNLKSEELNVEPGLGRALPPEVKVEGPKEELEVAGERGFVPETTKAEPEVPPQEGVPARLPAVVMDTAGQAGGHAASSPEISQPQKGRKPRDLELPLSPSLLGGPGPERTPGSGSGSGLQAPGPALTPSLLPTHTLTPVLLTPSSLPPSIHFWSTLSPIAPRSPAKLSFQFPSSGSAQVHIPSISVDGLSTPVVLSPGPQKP
# Summary of the method: as §1
# GABPA = target: T3, GABPA (Homo sapiens, UniProt Q06546 1-454)
# T3 sequence: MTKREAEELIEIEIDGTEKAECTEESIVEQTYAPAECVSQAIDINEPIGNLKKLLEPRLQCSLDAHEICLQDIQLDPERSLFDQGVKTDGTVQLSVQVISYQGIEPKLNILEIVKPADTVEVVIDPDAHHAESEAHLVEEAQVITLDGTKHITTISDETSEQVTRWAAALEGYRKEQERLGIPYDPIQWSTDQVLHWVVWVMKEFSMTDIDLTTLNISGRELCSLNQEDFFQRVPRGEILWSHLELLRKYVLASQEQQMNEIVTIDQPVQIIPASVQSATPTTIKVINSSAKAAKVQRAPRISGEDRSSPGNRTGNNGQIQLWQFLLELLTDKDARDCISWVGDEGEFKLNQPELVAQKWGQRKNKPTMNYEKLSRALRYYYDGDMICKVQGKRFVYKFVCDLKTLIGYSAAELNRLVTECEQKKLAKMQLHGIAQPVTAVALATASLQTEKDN
# Summary of the method: as §1
# ERG = target: T4, ERG (Homo sapiens, UniProt P11308 1-479)
# T4 sequence: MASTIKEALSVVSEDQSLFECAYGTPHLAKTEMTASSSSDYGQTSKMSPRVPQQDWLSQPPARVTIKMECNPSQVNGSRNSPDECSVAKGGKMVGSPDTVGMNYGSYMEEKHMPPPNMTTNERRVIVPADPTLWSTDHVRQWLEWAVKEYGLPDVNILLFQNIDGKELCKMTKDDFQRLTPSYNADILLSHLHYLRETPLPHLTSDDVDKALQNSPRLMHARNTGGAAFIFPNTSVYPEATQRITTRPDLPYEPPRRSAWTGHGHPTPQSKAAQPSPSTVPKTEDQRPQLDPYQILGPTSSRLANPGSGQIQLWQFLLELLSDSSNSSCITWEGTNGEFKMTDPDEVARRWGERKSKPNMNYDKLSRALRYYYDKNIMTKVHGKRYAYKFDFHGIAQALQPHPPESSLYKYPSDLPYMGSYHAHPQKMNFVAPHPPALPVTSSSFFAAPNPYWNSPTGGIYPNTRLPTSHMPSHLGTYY
# Summary of the method: as §1
# ELF1 = ELF1 (Homo sapiens, UniProt P32519 1-619)
# Summary of the method: as §1
# EHF = target: T5, EHF (Homo sapiens, UniProt Q9NZC4 1-300)
# T5 sequence: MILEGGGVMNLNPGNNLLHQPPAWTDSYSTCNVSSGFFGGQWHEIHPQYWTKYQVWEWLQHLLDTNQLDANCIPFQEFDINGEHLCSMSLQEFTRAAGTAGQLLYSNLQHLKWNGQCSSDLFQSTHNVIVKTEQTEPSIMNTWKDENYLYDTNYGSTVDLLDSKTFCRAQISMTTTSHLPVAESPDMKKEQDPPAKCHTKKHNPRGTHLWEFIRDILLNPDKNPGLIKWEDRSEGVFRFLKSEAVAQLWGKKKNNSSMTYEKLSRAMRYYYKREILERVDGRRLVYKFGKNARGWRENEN
# Summary of the method: as §1
# SPI1 = SPI1 (Homo sapiens, UniProt P17947 1-270)
# Summary of the method: as §1
# SPIB = SPIB (Homo sapiens, UniProt Q01892 1-262)
# Summary of the method: as §1
# ELK3 = target: T6, ELK3 (Homo sapiens, UniProt P41970 1-407)
# T6 sequence: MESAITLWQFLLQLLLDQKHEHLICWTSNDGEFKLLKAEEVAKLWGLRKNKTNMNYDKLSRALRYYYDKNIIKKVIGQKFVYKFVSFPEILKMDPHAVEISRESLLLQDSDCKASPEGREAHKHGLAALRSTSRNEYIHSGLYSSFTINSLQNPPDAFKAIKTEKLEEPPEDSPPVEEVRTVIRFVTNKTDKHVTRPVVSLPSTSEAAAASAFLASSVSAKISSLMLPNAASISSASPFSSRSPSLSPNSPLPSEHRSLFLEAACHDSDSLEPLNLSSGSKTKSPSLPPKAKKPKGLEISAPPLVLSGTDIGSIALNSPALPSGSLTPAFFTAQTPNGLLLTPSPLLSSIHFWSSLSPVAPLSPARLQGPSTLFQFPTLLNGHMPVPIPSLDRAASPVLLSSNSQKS
# Summary of the method: as §1
# Sequence of SPIB (Q01892 whole entry): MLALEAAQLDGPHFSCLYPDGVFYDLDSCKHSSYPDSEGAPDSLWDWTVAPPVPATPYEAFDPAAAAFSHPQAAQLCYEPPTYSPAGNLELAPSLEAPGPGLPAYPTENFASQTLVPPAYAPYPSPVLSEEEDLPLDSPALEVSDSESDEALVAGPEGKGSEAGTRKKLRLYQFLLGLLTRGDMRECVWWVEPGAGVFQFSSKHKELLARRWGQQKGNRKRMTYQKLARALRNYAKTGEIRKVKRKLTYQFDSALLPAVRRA
# Sequence of ELF1 (P32519 whole entry): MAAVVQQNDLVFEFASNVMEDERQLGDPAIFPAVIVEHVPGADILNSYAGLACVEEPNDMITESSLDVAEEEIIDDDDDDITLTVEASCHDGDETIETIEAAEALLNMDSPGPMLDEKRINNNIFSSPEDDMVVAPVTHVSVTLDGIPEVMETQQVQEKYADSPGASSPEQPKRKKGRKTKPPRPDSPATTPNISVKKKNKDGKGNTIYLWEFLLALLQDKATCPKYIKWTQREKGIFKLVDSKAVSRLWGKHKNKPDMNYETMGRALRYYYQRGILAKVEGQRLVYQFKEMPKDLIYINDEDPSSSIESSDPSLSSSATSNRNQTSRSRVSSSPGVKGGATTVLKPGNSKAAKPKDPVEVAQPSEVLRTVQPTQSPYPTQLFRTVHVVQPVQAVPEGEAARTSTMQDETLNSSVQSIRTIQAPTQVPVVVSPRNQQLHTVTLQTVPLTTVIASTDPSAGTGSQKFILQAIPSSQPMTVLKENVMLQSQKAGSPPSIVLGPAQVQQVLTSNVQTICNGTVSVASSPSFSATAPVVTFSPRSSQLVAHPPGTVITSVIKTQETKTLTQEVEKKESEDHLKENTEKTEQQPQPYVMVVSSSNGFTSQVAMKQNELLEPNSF
sequence,measurement,setting,value
ATCCCA,binding signal,FLI1,"1.07 fold enrichment (6-mer frequency, TF over GST control)"
same,binding signal,ELK1,"1.14 fold enrichment (6-mer frequency, TF over GST control)"
same,binding signal,GABPA,"1.15 fold enrichment (6-mer frequency, TF over GST control)"
same,binding signal,ERG,"1.2 fold enrichment (6-mer frequency, TF over GST control)"
same,binding signal,ELF1,"1.22 fold enrichment (6-mer frequency, TF over GST control)"
same,binding signal,EHF,"1.15 fold enrichment (6-mer frequency, TF over GST control)"
same,binding signal,SPI1,"1.03 fold enrichment (6-mer frequency, TF over GST control)"
same,binding signal,SPIB,"1.05 fold enrichment (6-mer frequency, TF over GST control)"
same,binding signal,ELK3,"1.2 fold enrichment (6-mer frequency, TF over GST control)"
